Screening results: PubChem BioAssay, National Center for Advancing Translational Sciences (NCATS)
Tau fluor cs = counter-screen for tau fibril formation inhibitors; tau K18 P301L Alexa594 fluorescence, heparin fibrillization; Potency, µM (titrated, usually from 57.7 µM); 0.93% of 280,000 active; AID 1463; further: nearly all actives have a fitted effect of over 55% in size
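Human tau K18 P301L (15 uM unlabeled, 0.24 uM Alexa 594-labeled) in 100 mM sodium acetate pH 7 with 20 uM heparin, 6 hr at 37 C. ThT 30 uM added, 1 hr ambient; Alexa 594 FP and total fluorescence read at 555/632 nm.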
JMJD2E inh = inhibitors of human JMJD2E histone demethylase; B2RXH2; JMJD2E catalytic domain, FDH-coupled NADH fluorescence (FDH is formaldehyde dehydrogenase); Potency, µM (highest dose often 57.1 µM), actives largely listed as inhibitors; 1.6% of 230,000 active; active means well fitted inhibition curve with a large enough effect, not every such curve was filed as active; inconclusive means small, poorly fitted or top-dose-only effect, or another doubt; inactive means no such curve, though single readings can be large or run the other way; further: nearly all actives have a fitted effect of over 50% in size
Target sequence (B2RXH2 1-337 limits assumed): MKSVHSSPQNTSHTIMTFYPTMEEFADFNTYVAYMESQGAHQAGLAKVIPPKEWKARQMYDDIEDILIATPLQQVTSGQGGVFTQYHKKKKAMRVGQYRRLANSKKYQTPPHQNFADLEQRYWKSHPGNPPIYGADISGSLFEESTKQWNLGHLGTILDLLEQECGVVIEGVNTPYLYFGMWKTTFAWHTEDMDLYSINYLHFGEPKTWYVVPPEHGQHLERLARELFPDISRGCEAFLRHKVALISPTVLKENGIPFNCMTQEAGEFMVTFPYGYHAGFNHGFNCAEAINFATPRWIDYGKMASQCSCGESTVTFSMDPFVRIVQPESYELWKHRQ
CBFb-RUNX1 inh = CBF-beta/RUNX1 interaction disruption. Potency, µM (highest dose often 59.8 µM), actives largely listed as inhibitors. AlphaScreen CBFb-His/RUNX1-biotin binding, biochemical. Q01196+Q13951. 230,000 tested, under 10 active. AID 1477
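Proteins preincubated together for 20 min at RT before compound addition; 15 min later, nickel and streptavidin beads were added and left 90 min prior to AlphaScreen measurement.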
Tau fibril FP = tau fibrillization inhibition (FP). P10636. K18 P301L tau heparin fibrillization, Alexa594 FP, 6 h. Potency, µM (doses to about 57.7 µM), hits mostly inhibitors. 0.39% of 280,000 active. AID 1468; further: nearly all actives have a fitted effect of over 55% in size
Target sequence (P10636 561-689 P618L limits assumed): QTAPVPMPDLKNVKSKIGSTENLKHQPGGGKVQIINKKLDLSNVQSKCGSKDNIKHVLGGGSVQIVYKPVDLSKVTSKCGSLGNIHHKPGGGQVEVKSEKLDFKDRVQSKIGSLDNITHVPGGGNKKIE
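Heparin (20 uM) drove fibril formation of recombinant tau K18 P301L, 15 uM unlabeled with 0.24 uM Alexa 594 label, for 6 hr at 37 C in 100 mM sodium acetate pH 7. Fluorescence polarization (555/632 nm) read 1 hr after 30 uM ThT.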
LMNA splice mod = changes lamin A minigene splicing in HeLa cells | HeLa LMNA splicing GFP/RFP minigene ratio, 48 h | Potency, µM (series often up to 46.1 µM), actives largely listed as inhibitors | 0.01% of 200,000 active | AID 1487; active means well fitted inhibition curve with a large enough effect in the signal ratio, with a control signal flat, not every such curve was filed as active; inconclusive means small, poorly fitted or top-dose-only effect, or effect the other way, or a change in a side signal; the % refers to the signal ratio
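S3 HeLa stable clones carrying a lamin A-EGFP splicing minigene plus DsRed2 were seeded at 600 cells/well in Opti-MEM with 2% FBS, pin-dosed and incubated 48 h at 37°C. Acumen cytometry (488 nm) gave the GFP/RFP total-intensity ratio.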
Tau ThT inhib = inhibitors of human tau fibril formation, thioflavin T binding. P10636. recombinant tau K18 P301L (four-repeat tau fragment), heparin-induced fibrillization, ThT fluorescence. Potency, µM (highest dose often 57.4 µM), actives largely listed as inhibitors. 2.1% of 270,000 active; further: nearly all actives have a fitted effect of over 55% in size
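In this qHTS, human K18 P301L tau is incubated with compound and heparin for 6 hr at 37 C, and Thioflavin T fluorescence then reports fibril load.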
Of the large screens only hits and unclear results are named; the others gave an inactive call; [ ] = another dose, or the depositor's remark. In the library only some 3.2% were active in any assay of this set; here they are far more common. Unless noted, the call rests on the fitted dose curve; in most records, active means well fitted curve in the direction sought with a large enough effect; inconclusive means small, poorly fitted or top-dose-only effect, or another doubt; inactive means no such curve, though single readings can be large; an effect the other way counts as inactive or inconclusive.

COc1ccc2oc(=O)c(-c3cn4c(n3)sc3cc(F)ccc34)cc2c1	LMNA splice mod inconclusive (no result: JMJD2E inh, CBFb-RUNX1 inh)
Cc1cccc(OCCSc2nc3ccc(NC(=O)c4cccs4)cc3s2)c1	Tau fluor cs inconclusive, Tau fibril FP 7.08µM (no result: JMJD2E inh, CBFb-RUNX1 inh)
CSCC[C@H](N)C(=O)N[C@@H](CCCN=C(N)N)C(=O)N[C@@H](Cc1ccccc1)C(=O)N[C@@H](Cc1ccccc1)C(=O)N[C@H](C(=O)O)C(C)C	none (no result: Tau fluor cs, JMJD2E inh, Tau fibril FP, LMNA splice mod, Tau ThT inhib)
N#CCCCS(=O)(=O)c1nnnn1C1CCCCC1	none (no result: LMNA splice mod)
CNc1nc(-c2ccc(N(C)C)cc2)nc2ccccc12	Tau fluor cs inconclusive, JMJD2E inh inconclusive, LMNA splice mod inconclusive, Tau ThT inhib inconclusive (no result: CBFb-RUNX1 inh)
CN(C)c1ccc(NC(=O)c2ccc3nsnc3c2)cc1	Tau ThT inhib 7.94µM
CN(C)/[N+]([O-])=N/Oc1cc(O/[N+]([O-])=N/N2CCCC2CO)c([N+](=O)[O-])cc1[N+](=O)[O-] (stereo unspecified)	none (no result: Tau fluor cs, JMJD2E inh, Tau fibril FP, LMNA splice mod, Tau ThT inhib)
S=c1nc[nH]c2nc[nH]c12	JMJD2E inh 20µM (no result: LMNA splice mod)
Cc1[nH]c2ccccc2c1C(c1ccccc1)c1ccc(Cl)s1 (stereo unspecified)	Tau fluor cs 7.08µM[quencher], Tau fibril FP inconclusive, Tau ThT inhib inconclusive (no result: JMJD2E inh, CBFb-RUNX1 inh, LMNA splice mod)
CC(=O)Nc1cccc(Nc2nc(-c3ccccc3)nc3ccccc23)c1	Tau fluor cs inconclusive, JMJD2E inh inconclusive, Tau fibril FP inconclusive (no result: LMNA splice mod)
CC1(C)CC(=O)C2=C(C1)NC1=C(C(=O)c3ccccc31)C2c1ccccc1 (stereo unspecified)	Tau fluor cs inconclusive, CBFb-RUNX1 inh inconclusive, LMNA splice mod inconclusive, Tau ThT inhib inconclusive
CCN(c1ccccc1)S(=O)(=O)c1ccc(Cl)c(NC(=O)COC(=O)c2ccc(O)cc2)c1	Tau fluor cs inconclusive, Tau fibril FP inconclusive
CCc1c(CN2CCN(c3cccc(C)c3)C(C)C2)csc1C (stereo unspecified)	none (no result: JMJD2E inh, CBFb-RUNX1 inh, LMNA splice mod)
Cc1ccccc1OCCSc1nc2ccc(NC(=O)c3cccc(F)c3)cc2s1	Tau fluor cs inconclusive, Tau fibril FP 14.1µM, Tau ThT inhib inconclusive (no result: JMJD2E inh, CBFb-RUNX1 inh)
Cc1ccc(NC(=O)CSc2nc3ccc(NC(=O)c4cccs4)cc3s2)c(C)c1	Tau fluor cs inconclusive, Tau fibril FP 17.8µM (no result: JMJD2E inh, CBFb-RUNX1 inh)
CC(NC(=O)c1sc2cc([N+](=O)[O-])ccc2c1Cl)C(C)(C)C (stereo unspecified)	Tau fibril FP inconclusive, Tau ThT inhib 22.4µM
CCc1ccc[n+](-c2[nH]c(=O)sc2/C=N/NC([S-])=Nc2ccccc2)c1	JMJD2E inh 3.55µM, Tau fibril FP inconclusive, Tau ThT inhib 25.1µM
O=C1NN(c2ccc(F)cc2)C(=O)/C1=C\C=C\c1ccco1	Tau fluor cs inconclusive, JMJD2E inh inconclusive, Tau fibril FP inconclusive, Tau ThT inhib 12.6µM
CCCC(CCC)C(=O)Nc1cccc(-c2nc3cccnc3s2)c1C	LMNA splice mod inconclusive (no result: JMJD2E inh, CBFb-RUNX1 inh)
Cc1cc[n+](-c2[nH]c(=O)sc2/C=N/NC([S-])=Nc2ccccc2)cc1	Tau ThT inhib inconclusive
CCOC(=O)c1c(C)oc2nc(C)nc(NCCc3ccc(OCC)c(OCC)c3)c12	Tau ThT inhib inconclusive (no result: JMJD2E inh, CBFb-RUNX1 inh)
Cc1ccc(Nc2nc(-c3ccccc3)nc3ccccc23)cc1	Tau fluor cs 10µM[quencher], Tau fibril FP 17.8µM, LMNA splice mod inconclusive, Tau ThT inhib inconclusive (no result: JMJD2E inh, CBFb-RUNX1 inh)
COC(=O)c1c(C)[nH]c(-c2csc(N)n2)c1C	Tau fluor cs inconclusive, LMNA splice mod inconclusive, Tau ThT inhib 25.1µM
Cc1ccc2nc(SCC(=O)Nc3ccc(F)cc3F)[nH]c2c1	none (no result: LMNA splice mod)
COc1cc(C)ccc1OCCSc1nc2ccc(NC(C)=O)cc2s1	Tau fluor cs inconclusive, Tau fibril FP 25.1µM, LMNA splice mod inconclusive (no result: JMJD2E inh, CBFb-RUNX1 inh)
Cc1cc(C)cc(NC(=O)CSCc2cc(=O)c3cc(Cl)ccc3[nH]2)c1	LMNA splice mod inconclusive (no result: JMJD2E inh, CBFb-RUNX1 inh)
CC1(C)CC(=O)C2=C(C1)NC1=C(C(=O)c3ccccc31)C2c1cc([N+](=O)[O-])ccc1O (stereo unspecified)	Tau fluor cs 15.8µM[quencher], CBFb-RUNX1 inh inconclusive, Tau ThT inhib 14.1µM (no result: LMNA splice mod)
N#CC1(C#N)C2=C(CCCC2)NC(c2ccccc2)C1(C#N)C#N (stereo unspecified)	Tau fluor cs inconclusive, JMJD2E inh inconclusive, Tau fibril FP inconclusive, Tau ThT inhib 25.1µM
Cc1[nH]n(-c2ccc(Br)cc2)c(=O)c1C=Nc1ccc(S(=O)(=O)Nc2nccs2)cc1	Tau fluor cs inconclusive, Tau ThT inhib 15.8µM
O=C(COC(=O)c1cc(-c2cccs2)nc2ccccc12)NCc1ccco1	JMJD2E inh inconclusive, Tau fibril FP 20µM, LMNA splice mod inconclusive, Tau ThT inhib 15.8µM
